Experimental data taken from PubChem BioAssay AID1159580 (chemical genetic matrix, 2015).
Values joined by “and” are separate entries in the source; they are usually repeats but may differ in a detail not shown here. Equal entries are not always repeated. Hit rate of the full screen: of about 5,500 compounds, about 2,000 (36%) were called active. Roughly 18% stayed inconclusive and do not appear here. No stated cut-off is given here; in the data, active means normalized growth mostly below about 0.91 (no sharp cut-off); inconclusive means no clear call, values can overlap the other calls; inactive means mostly above about 0.92. This is one part of the list.

Test: chemical genetic growth profiling, strain panel (AID 1159580);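 further: tested at 20 µM; growth read once vehicle control cultures reached saturation at 30 °C; 1 = growth at the plate median or of vehicle wells; lower values mean less growth of the strain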
Conditions: S. cerevisiae deletion strains, growth OD

Measured: normalized growth

CNCc1ccccc1
inactive: locus YAL013W, strain DEP1, hits give low values 0.994 | locus YAL021C, strain ccr4, hits give low values 1.01 | locus YAL026C, strain drs2, hits give low values 1.02 | locus YAL030W, strain snc1, hits give low values 1.02 | locus YBL061C, strain skt5, hits give low values 1.03 | locus YBR009C, strain hhf1, hits give low values 1.02 | locus YBR021W, strain FUR4, hits give low values 1.03 | locus YBR023C, strain chs3, hits give low values 1.03 | locus YBR171W, strain sec66, hits give low values 1.03 | locus YBR229C, strain ROT2, hits give low values 0.965 | locus YBR231C, strain swc5, hits give low values 1.01 | locus YBR279W, strain paf1, hits give low values 1.02 | locus YCL011C, strain gbp2, hits give low values 1.02 | locus YCL016C, strain dcc1, hits give low values 1.02 | locus YCL029C, strain bik1, hits give low values 0.984 | locus YCL061C, strain MRC1, hits give low values 1.01 | locus YCL069W, strain vba3, hits give low values 1.02 | locus YCR088W, strain abp1, hits give low values 1.03 | locus YDL005C, strain med2, hits give low values 1.02 | locus YDL035C, strain GPR1, hits give low values 1 | locus YDL040C, strain nat1, hits give low values 1 | locus YDL074C, strain BRE1, hits give low values 1.05 | locus YDL101C, strain DUN1, hits give low values 0.982 | locus YDL134C, strain PPH21, hits give low values 0.992 | locus YDL185W, strain tfp1, hits give low values 0.987 | locus YDL192W, strain arf1, hits give low values 0.997 | locus YDR001C, strain nth1, hits give low values 1.02 | locus YDR069C, strain doa4, hits give low values 1.01 | locus YDR101C, strain arx1, hits give low values 1.05 | locus YDR137W, strain rgp1, hits give low values 1.04 | locus YDR159W, strain sac3, hits give low values 1.05 | locus YDR162C, strain NBP2, hits give low values 0.957 | locus YDR195W, strain ref2 0.999 | locus YDR297W, strain sur2, hits give low values 1.02 | locus YDR318W, strain mcm21, hits give low values 0.965 | locus YDR334W, strain swr1, hits give low values 1.03 | locus YDR335W, strain msn5, hits give low values 1.02 | locus YDR388W, hits give low values 1.01 | locus YDR392W, strain spt3, hits give low values 1.01 | locus YDR502C, strain sam2, hits give low values 1 | locus YEL003W, strain gim4, hits give low values 1.02 | locus YEL037C, strain rad23, hits give low values 1.02 | locus YEL061C, strain CIN8 (second series), hits give low values 1.03 | locus YEL061C, strain CIN8, hits give low values 0.996 | locus YER015W, strain faa2, hits give low values 1.01 | locus YER016W, strain bim1, hits give low values 1.02 | locus YER110C, hits give low values 0.99 | locus YER111C, strain swi4, hits give low values 1.02 | locus YER155C, strain BEM2 (second series), hits give low values 1.02 | locus YER155C, strain BEM2, hits give low values 0.987 | locus YER167W, strain BCK2, hits give low values 0.988 | locus YFR010W, strain ubp6, hits give low values 1.04 | locus YGL078C, strain dbp3, hits give low values 0.999 | locus YGL086W, strain mad1, hits give low values 1.06 | locus YGL167C, strain pmr1, hits give low values 1.03 | locus YGL173C, strain kem1, hits give low values 1.03 | locus YGL227W, strain vid30, hits give low values 1.03 | locus YGL240W, strain doc1, hits give low values 1.01 | locus YGL248W, strain PDE1, hits give low values 0.984 | locus YGL253W, strain hxk2, hits give low values 1.03 | locus YGR078C, strain PAC10, hits give low values 0.981 | locus YGR135W, strain pre9, hits give low values 0.972 | locus YGR229C, strain SMI1, hits give low values 0.986 | locus YGR252W, strain gcn5, hits give low values 0.908 | locus YHR013C, strain ard1, hits give low values 1.03 | locus YHR027C, strain rpn1, hits give low values 1.04 | locus YHR030C, strain SLT2, hits give low values 1.01 and 0.986 | locus YHR079C, strain IRE1 (second series), hits give low values 0.989 | locus YHR079C, strain IRE1, hits give low values 0.975 | locus YHR094C, strain hxt1, hits give low values 0.978 | locus YHR129C, strain ARP1, hits give low values 1 | locus YHR142W, strain chs7, hits give low values 1.05 | locus YHR200W, strain rpn10, hits give low values 0.999 | locus YIL066C, strain RNR3, hits give low values 0.992 | locus YIL073C, strain SPO22, hits give low values 1.01 | locus YIL125W, strain kgd1, hits give low values 1 | locus YIR030C, strain dcg1, hits give low values 0.99 | locus YJL092W, strain hpr5, hits give low values 1.02 | locus YJL095W, strain BCK1 (second series), hits give low values 1.02 | locus YJL095W, strain BCK1, hits give low values 0.95 and 0.974 | locus YJL115W, strain asf1, hits give low values 1.03 | locus YJL129C, strain trk1, hits give low values 1.05 | locus YJL134W, strain LCB3, hits give low values 0.996 | locus YJL154C, strain vps35, hits give low values 1.03 | locus YJL164C, strain tpk1, hits give low values 1.01 | locus YJL166W, strain qcr8, hits give low values 1.02 | locus YJL168C, strain set2, hits give low values 0.991 | locus YJL187C, strain SWE1 (second series), hits give low values 0.977 | locus YJL187C, strain SWE1, hits give low values 1.03 | locus YJR043C, strain POL32, hits give low values 1
